# Laboratory results: ChEMBL document CHEMBL4513216, “Probing the Open Global Health Chemical Diversity Library for Multistage-Active Starting Points for Next-Generation Antimalarials” (ACS Infect Dis, 2020)
# Out of some 65,000 compounds screened, about 2,100 (3.2%) showed an effect of 50% or more. The median lay at about -52%. Many of the other results were omitted from the sample, so strong results are more common in it than they were.
# Tested on: Plasmodium falciparum
# Assay: Screen against P. falciparum Asexual Blood Stage (ABS), at 5uM
# Assay type: functional, Dd2
# Conditions: tested at 5 uM
row,SMILES,INHIBITION [%]
1,NCC1[C@H]2CN(CCc3ccccc3)C[C@@H]12 (some centres not stated),86.8
2,Cc1cc(CN2C[C@@H]3COC[C@]3(COCc3csc(C)n3)C2)no1,-58.8
3,CC(C)=CCN1CCC2(CC1)CC(=O)N(Cc1cc(F)cc(F)c1)C2,75
4,CN(C)[C@@H]1CN(C(=O)COc2cccc(F)c2)C[C@H]1O,-21.2
5,C[C@@H]1CN(C2CCOCC2)C[C@]12CCN(c1cccnc1)C2=O,-104
6,CC(C)C(=O)N1C[C@H]2CCCN[C@H]2C1,28.1
7,CN(C)C(=O)[C@@H]1CC[C@@H]2[C@@H](CCN2Cc2ccccn2)O1,-97.6
8,CC[C@@H]1N(Cc2cccnc2)CCC[C@]12CCC(=O)N2C,-25.2
9,Cc1cc(C(=O)N2CCC3(CCN3Cc3ccc(F)cc3)C2)no1 (configuration not stated),4.88
10,Cn1nc(-c2ccccc2)cc1[C@H]1CN2CC[C@H]1C[C@@H]2CNS(C)(=O)=O,15
11,Cc1noc(C)c1C(=O)N1CCC2(CC1)c1nc[nH]c1CCN2C,-42.4
12,Cc1ccc(NC(=O)NC(C)c2nc[nH]n2)cc1Cl (configuration not stated),-107
13,CCN1CCC(c2cncc(N(C)C)n2)CC1,-163
14,N#Cc1ccc(C(=O)NS(=O)(=O)c2ccc(C#N)c(Cl)c2)cc1,-1
15,O=C(C[C@@H]1COC[C@H]2CN(Cc3ccncc3)C[C@@H]12)N1CCCC1,-88
16,CCc1nc(CN2CCCN(C(=O)Cc3cccs3)CC2)cs1,3.65
17,Clc1ccccc1C1(c2ccnc(-c3ccncc3)n2)CCNCC1,83.6
18,Cc1cc(C)cc(CN2C[C@H]3COC[C@H](N4CCN(C)CC4)[C@H]3C2)c1,94.1
19,O=C(C[C@@H]1COC[C@H]2CN(Cc3cccnc3)C[C@@H]12)NCC1CC1,-71.5
20,CC1(C)CN(C(CNC2=NCCN2)c2ccc(Cl)cc2)CCO1 (configuration not stated),83
21,Cc1cc(C)cc(OCC(=O)N2CCCN(CC(N)=O)CC2)c1,-21.7
22,COc1ccc2c(c1)C1(CCNCC1)CC2NC1CC1 (configuration not stated),0.674
23,CC(O)CN1CCC(CNCc2cccc(OC(F)(F)F)c2)CC1 (configuration not stated),80.1
24,CC(O)CN1CCC(CNCc2cccc(Cl)c2)CC1 (configuration not stated),87.9
25,CN(C)C[C@]12COC[C@H]1CN(Cc1ccccn1)C2,-39.8
26,O=C(NCc1cccnc1)Nc1cc(C(F)(F)F)c[nH]c1=O,79

row,SMILES,INHIBITION [%]
1,CC(C)(C)C(=O)N1C[C@H](c2ccsc2)[C@H]2CN(C3CCCC3)CC[C@H]21,72.6
2,COCCN1CCN(Cc2ccco2)Cc2ccc(C)nc21,-85
3,Cn1cc(CN2CCC3(CCCN3Cc3cccnc3)CC2)cn1,-18.8
4,CC1(C)C(C(=O)NCCC2CN(Cc3c[nH]cn3)CCO2)C1(C)C (configuration not stated),-64.7
5,CC(Cn1cccn1)NCc1ccc(Cl)s1 (configuration not stated),-30.2
6,NC(=O)CN1CCCN(C(=O)Cc2cccc(C(F)(F)F)c2)CC1,-122
7,c1cc(CN2CCOC3(CCCC3)C2)no1,-101
8,CC(C)CN1C[C@@H]2C[C@H](C(=O)NCc3cccnc3)[C@H](C1)O2,-83.7
9,Cc1cccc(CN2C(=O)C[C@H]3[C@@H]2CCN3Cc2nccs2)n1,-3.26
10,Cc1noc([C@H]2C[C@H]3OCC[C@H]3N(Cc3ccncc3)C2)n1,-164
11,CCc1ccc(-c2cc(C(F)(F)F)nc(N3CCC(N)CC3)n2)cc1,82.4
12,Cc1cnc(N2C[C@H]3CCN(CC4CC4)C[C@@H]3C2)nc1,40.6
13,Cc1noc(C)c1CN1CCOC2(CCCN(c3nncs3)C2)C1 (configuration not stated),-103
14,CC(C)(C)c1nc(CNC2CCCN(c3cccnn3)C2)no1 (configuration not stated),83
15,CCn1ccnc1CN1CCCN(C(=O)Cc2ccc(C)nc2)CC1,-85.3
16,c1ccc(CN2C[C@@H]3OCCN(CC4CCCO4)[C@@H]3C2)nc1 (some centres not stated),-0.326
17,Cc1ccc(C(O)CN2CCN(Cc3nccn3C)CC2)cc1C (configuration not stated),80.4
18,NCC1(c2cccc(C(F)(F)F)c2)CCOCC1,69.9
19,CCc1ccc(CN(C)c2ccc(-c3nc(COC)no3)cn2)nc1,78.4
20,O=C1NC[C@H]2CN(Cc3ccnc4ccccc34)CCN12,-11.8
21,COCCN(C)C(C)Cc1ccccc1OC (configuration not stated),23.6
22,Cc1ccc(N2CCO[C@H]3CN(Cc4cnn(C)c4)C[C@H]32)nn1,7.68
23,Cc1cccc(CN2C[C@H](NS(C)(=O)=O)[C@@H]3OCCC[C@@H]32)n1,-121
24,Cc1cccc(CC(=O)N2CCCC(N(C)CCCN(C)C)C2)c1 (configuration not stated),-40.55
25,c1ccc(C2CCN(c3ncnc4c3CCNC4)CC2)cc1,74.4
26,COc1ccc(NC(=O)CCN2CC=C(c3cnn(C)c3)CC2)cc1Cl,67.2
